# Screens deposited in PubChem BioAssay by National Center for Advancing Translational Sciences (NCATS).
# Most compounds without a hit are left out; they make up all but 19% or so of the library.
# DT40 TDP1 no CPT: qHTS for Inhibitors of human tyrosyl-DNA phosphodiesterase 1 (TDP1): qHTS in cells in absence of CPT; AID 686978, 2013; 420,000 compounds, 15% hits; DT40 Tdp1-/- hTDP1 cells, no CPT, ATP luminescence, 48 h; Potency, µM (top dose mostly 46.2 µM), inactives show at the top dose activity change, negative = growth inhibition, usual class: inhibitors; also: potency is read from the fitted curve at half-maximal effect; nearly all actives have a fitted effect of over 55% in size
#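 Chicken DT40 Tdp1-/- cells complemented with human TDP1, screened without camptothecin (DMSO vehicle only), 400 cells/well. Compounds pin-transferred, cells incubated at 37 °C for at least 48 hr. Growth read as ATP-dependent luminescence (CellTiter-Glo, 30 min at RT).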
# HT1080 IDH1KD tx: kills HT-1080 cells with IDH1 knockdown; HT-1080 IDH1 knockdown viability, ATP luminescence, 48 h; Potency, µM (titrated, usually from 46.1 µM), for inactives: top-dose activity, negative = toxicity, actives largely listed as cytotoxic; 360,000 compounds, 2% hits; AID 686971;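 also: potency is read from the fitted curve at half-maximal effect; 0% = DMSO wells and -100% = cell-free medium wells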
#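 Knockdown cells (IDH1KD HT-1080) received compounds 2 h after plating at 750 cells/well and were kept 48 h at 37 °C in 5% FBS RPMI. A CellTiter-Glo luminescence read gave % activity for curve fitting.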
# IL-1B inflam inh: blocks inflammasome-driven IL-1 beta release. THP-1 LPS/ATP IL-1B secretion, AlphaLISA, 16 h; active compounds read low. activity change, % at 57.5 µM. 360,000 compounds, 4.7% hits. AID 743279; in the data active = activity change below about -50%; inconclusive = mostly about -30% to -49%
#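 Secreted IL-1B measured by AlphaLISA bead assay after 16 h compound exposure of THP-1 cells; compounds (final up to 57.5 uM) added 1 h before LPS (250 ng/mL) and ATP (1.25 mM) stimulation; lower signal means less secretion.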
# ELG1 repair inh: blocks ELG1-dependent DNA repair in HEK293T cells; AID 504467; Potency, µM (titrated, usually from 46.1 µM), for the others: top-dose activity change, negative = inhibition, most hits filed as inhibitors; 330,000 compounds, 2.3% hits; HEK293T ELG1-luciferase reporter, luminescence, 16 h; DNA damage induced by 5-fluorouridine; also: potency is read from the fitted curve at half-maximal effect; nearly all actives have a fitted effect of over 55% in size
#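 5-Fluorouridine DNA damage + compound/DMSO, 2,000 cells/well, 16 h, 37 °C/5% CO2. ONE-Glo, 30 min RT, luminescence. Readout = decrease in reporter signal.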
# TDP1 cell CPT: growth inhibition of DT40 Tdp1-/-;hTDP1 cells with camptothecin (screen for TDP1 inhibitors) | chicken DT40 Tdp1-/-;hTDP1 cells + 20 nM CPT, ATP luminescence, 48 h | Potency, µM (top dose mostly 46.2 µM), for the others: at the top dose activity change, negative = growth inhibition, most hits filed as inhibitors | 420,000 compounds, 12% hits; also: potency is read from the fitted curve at half-maximal effect; nearly all actives have a fitted effect of over 55% in size
#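 Chicken DT40 Tdp1-/- cells complemented with human TDP1, 400 cells/well, exposed to compounds plus 20 nM camptothecin for at least 48 h at 37 C; viability read as ATP content by CellTiter-Glo luminescence.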
# HT1080-NT tox: kills 2HG-producing HT-1080-NT fibrosarcoma cells; HT-1080-NT fibrosarcoma viability, CellTiter-Glo ATP luminescence, 48 h; AID 686970; Potency, µM (titrated, usually from 46.1 µM), for the others: at the top dose activity, negative = less viability, usual class: cytotoxic; 360,000 compounds, 1.6% hits;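 also: NT is the 2HG producing partner of a matched IDH1 knockdown line; potency is read from the fitted curve at half-maximal effect; 0% = DMSO-treated cells and -100% = media-only wells without cells; nearly all actives have a fitted effect of over 55% in size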
#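 HT-1080-NT; 750 cells/well; 5% FBS RPMI; 48 h compound, 37 degrees C; CellTiter-Glo luminescence; curve fitting and curve-class assignment.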
# Starred values were filed as active, the others as inactive; ? = inconclusive; nt = no result given; [ ] = remark or other dose. Unless noted, calls follow the shape of the dose curve; as a rule, active = well fitted curve in the direction sought with a large enough effect; inconclusive = small, poorly fitted or top-dose-only effect, or another doubt; inactive = no such curve, though single readings can be large; an effect the other way counts as inactive or inconclusive. Unless noted, % is scaled to controls: 0 for no effect and ±100 for the full control effect.
SMILES,DT40 TDP1 no CPT,HT1080 IDH1KD tx,IL-1B inflam inh,ELG1 repair inh,TDP1 cell CPT,HT1080-NT tox
Cc1ccc(C)c(N2CCN(c3nc4ccccc4c(=O)n3-c3ccc(Cl)cc3)CC2)c1,21µM*,nt,nt,nt,5.8µM*,nt
COc1ccccc1N1CCN(C(=O)c2ccc3ncsc3c2)CC1,2.3µM*,8.2µM*,17,nt,6.5µM*,12µM*
CN(Cc1ccccc1)c1cc2c(c3c1ccn3C)C1CCC2O1 (centres undefined),18µM*,?,-2,nt,?,-27%
CCOc1cc(CNCCCN2CCOCC2)cc(Cl)c1OCC(=O)NC(C)(C)C,?,-14%,-24,5%,?,-27%
CCCCCn1c(CNC(=O)c2cccs2)nc2ccccc21,?,8%[9.24 µM],-54*,?,?,13µM*
CCC(c1nnnn1-c1ccc2c(c1)OCCO2)N1CCN(c2ncccc2C(F)(F)F)CC1 (centres undefined),18µM*,?,-7,nt,?,-11%
O=C1/C(=C/c2cccnc2)SC(=S)N1CC1CCCO1 (centres undefined),?,-19%,-103*,11%,-4%,-2%
Cc1ccc2oc(-c3ccc(C)c(NC(=O)COc4ccccc4C)c3)nc2c1,?,nt,nt,nt,-14%,nt
CC(C)c1ccc(NC(=O)C2CCCN(S(=O)(=O)c3cccc4cccnc34)C2)cc1 (centres undefined),16µM*,nt,nt,nt,16µM*,nt
CC(=O)N1c2ccc(S(=O)(=O)N3CCC(C(=O)N4CCN(c5cccc(C(F)(F)F)c5)CC4)CC3)cc2CC1C (centres undefined),2.3µM*,-28%,-30,?,8.2µM*,?
Cc1ccccc1N1C(=O)C(Cl)=C(N2CCOCC2)C1=O,-23%,6%,10,-1%,-9%,8%
CCOc1ccc(CNC(=O)C2CCN(S(=O)(=O)c3cn(C)cn3)CC2)cc1OC,-19%,nt,nt,nt,-15%,nt
COc1ccc(Nc2cc3n(c(=O)n2)CCc2cc(OC)c(OC)cc2-3)cc1,?,-9%,-27,?,-2%,-3%
CC(CCc1ccccc1)NC(=O)CN1C(=O)NC2(CCCCC2C)C1=O (centres undefined),-28%,0%,5,?,-1%,12%
Cc1cc(/C=C2\C(=N)N3N=C(C(C)C)SC3=NC2=O)c(C)n1-c1ccccc1,36%,-7%,23,0%,-18%,1%
CCN(CC)CCCNC(=O)c1ccc2c(=O)n(CCc3ccccc3)c(=O)[nH]c2c1,?,nt,nt,nt,-27%,nt
Cc1nc2nc(-c3cccs3)[nH]c2cc1Br,16µM*,?,?,nt,?,?
CC(=O)NC(C)c1cc(F)c2cccnc2c1O (centres undefined),nt,nt,nt,-6%,nt,nt
O=C(CC(Nc1ccc(Cl)cc1)C(=O)O)c1ccccc1 (centres undefined),-26%,-19%,-7,?,21µM*,2%
O=C(O)/C=C/C(=O)N1CCN(c2cccc(Cl)c2)CC1,5%,0%,-19,2%,6%,-12%
Cn1c(=O)cc(OCCCC(=O)Nc2ccccn2)c2ccccc21,?,-1%,10,?,-22%,-17%
COc1ccc(S(=O)(=O)N2CCCCC2)cc1NC(=O)c1ccc(CS(C)(=O)=O)cc1,18µM*,-10%,-22,10%,-6%,-6%
COc1ccccc1-c1noc(-c2cc(OC)c(OC)c(OC)c2)n1,23µM*,-8%,-22,12µM*,?,-16%
Cc1ccccc1-c1cc(C(=O)NCc2ccc(OC(F)(F)F)cc2)n(CC2CC(c3cccnc3)=NO2)n1 (centres undefined),?,-3%,-13,18µM*,?,-2%
O=C(NN1C(=O)NC2(CCCCC2)C1=O)c1ccc(-c2ccccc2Cl)o1,-29%,-13%,?,?,?,2%
